Results published in PubChem BioAssay (NCATS).
Results filed as inconclusive are left out. Calls of active or inactive are those of the source. The call rests on the fitted dose curve; in most records, active means well fitted curve in the direction sought with a large enough effect; inconclusive means small, poorly fitted or top-dose-only effect, or another doubt; inactive means no such curve, though single readings can be large; an effect the other way counts as inactive or inconclusive.

Assays:
[1] = Primary qHTS for inhibitors of nuclear receptor binding SET domain protein 2 (NSD2) in an isogenic RCH-ACV NSD2 p.E1099K mutant (9B) (AID 1645876); further: nearly all actives have a fitted effect of over 70% in size; further: potency means the concentration at half of the fitted maximal effect
[2] = Primary qHTS for inhibitors of nuclear receptor binding SET domain protein 2 (NSD2) in an RCH-ACV wild type WT cells (2C) (AID 1645877); further: nearly all actives have a fitted effect of over 70% in size; further: potency means the concentration at half of the fitted maximal effect
[3] = target: Glutathione peroxidase 1 (Homo sapiens) (UniProt P07203); assay: Primary qHTS Assay for Inhibitors of Recombinant Selenoprotein Glutathione Peroxidase 1 (GPX1) (AID 1845191); further: on the % scale 0 is the no-effect control and ±100 the full control effect; nearly all actives have a fitted effect of over 65% in size
How it was run: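 GPX1 10 nM, GR 100 nM, GSH 1 mM, NADPH 0.5 mM, CHP 0.5 mM (final). 30-min cpd preincubation, RT. Ex340/Em450 read t=0, t=15 min.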

[4] = target: Phospholipid hydroperoxide glutathione peroxidase GPX4 (Homo sapiens) (UniProt P36969); assay: Primary qHTS Assay for Inhibitors of Recombinant Selenoprotein Glutathione Peroxidase 4 (GPX4) (AID 1845192); further: on the % scale 0 is the no-effect control and ±100 the full control effect; nearly all actives have a fitted effect of over 65% in size
How it was run: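 qHTS, GR-coupled: GPX4 200 nM + cpd 30 min RT → GSH 1 mM, NADPH 0.5 mM, GR 100 nM → CHP 0.5 mM start; fluor 340/450 at t0 and t15 min; no-enzyme wells as control.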

[5] = target: Luciferin 4-monooxygenase (Photinus pyralis) (UniProt P08659); assay: Primary firefly luciferase (FLuc) qHTS assay for identification of artifact compounds. (AID 1845220); details: outcome: dose series up to 54.1 µM unless noted;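 further: plate controls were DMSO vehicle for no effect and no enzyme for full effect; nearly all actives have a fitted effect of over 60% in size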
How it was run: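 Reaction readout was CCD-imaged luminescence, taken 5 min after adding 10 nM purified firefly enzyme to compound-treated wells holding 10 uM luciferin and ATP in pH 7.6 buffer.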

[6] = Primary fluorescence-based thiol-reactive (MSTI) qHTS assay for identification of artifact compounds. (AID 1845221);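 further: thiol-reactive compounds lower the probe fluorescence signal; nearly all actives have a fitted effect of over 65% in size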
How it was run: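 In PBS pH 7.4 with 2% DMSO, each compound met 4 uM MSTI for one hour at ambient temperature, shielded from light, before fluorescence detection.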

[7] = system: Nanoluciferase (engineered Oplophorus gracilirostris luciferase); assay: Primary Nanoluciferase (NLuc) qHTS assay for identification of artifact compounds. (AID 1845222);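 further: NLuc secreted into diluted conditioned medium of S16 cells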
How it was run: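 Concentration-response data were obtained by luminescence after 5 min with Nano-Glo substrate at 1:100. The enzyme was diluted S16 NLuc-expressing cell medium, preincubated with compound for 15 min at RT. Curves were fitted with a 4-parameter Hill model.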

[8] = system: CRL-7250; assay: Cytotoxic Profiling of Annotated Libraries Using Quantitative High-Throughput Screening (AID 1296008); details: Five cell lines viability, CellTiter-Glo ATP luminescence, 48-72 h; max response: active compounds read low; further: nearly all actives have a fitted effect of over 60% in size; further: potency means the concentration at half of the fitted maximal effect; on max response: on the % scale 0 is the no-effect control and ±100 the full control effect
How it was run: (§1)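 Compounds were pin-transferred onto cells and incubated 48 or 72 hr at 37 degree Celsius, 95% humidity. CellTiter-Glo was added, plates sat 10 min at room temperature, then ATP-coupled luminescence was imaged as the viability read-out.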

[9] = system: HEK293; assay: as above; details: Five cell lines viability, CellTiter-Glo ATP luminescence, 48-72 h; max response: active compounds read low
How it was run: as §1

[10] = system: HaCat; assay: as above; details: Five cell lines viability, CellTiter-Glo ATP luminescence, 48-72 h; max response: active compounds read low
How it was run: as §1

[11] = system: KB-3-1; assay: as above; details: Five cell lines viability, CellTiter-Glo ATP luminescence, 48-72 h; max response: active compounds read low
How it was run: as §1

[12] = system: NIH3T3; assay: as above; details: Five cell lines viability, CellTiter-Glo ATP luminescence, 48-72 h; max response: active compounds read low
How it was run: as §1

[13] = system: C33A; assay: Primary qHTS to identify gynecologic anti-cancer compounds using libraries of approved drugs and bioactive compounds (AID 1345084); details: Gynecologic cancer cell panel viability, ATPlite luminescence, 48 h; series mostly up to 57.5 µM; further: nearly all actives have a fitted effect of over 55% in size; further: potency means the concentration at half of the fitted maximal effect
How it was run: (§2)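 Five-concentration response, 48 h; readout is ATP-driven luciferase luminescence.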

[14] = system: CASKI; assay: as above; details: Gynecologic cancer cell panel viability, ATPlite luminescence, 48 h; series mostly up to 57.5 µM
How it was run: as §2

[15] = system: Es-2; assay: as above; details: Gynecologic cancer cell panel viability, ATPlite luminescence, 48 h; series mostly up to 57.5 µM
How it was run: as §2

[16] = system: Hek293T; assay: as above; details: Gynecologic cancer cell panel viability, ATPlite luminescence, 48 h, control line for the selectivity index; series mostly up to 57.5 µM
How it was run: as §2

[17] = system: OV90; assay: as above; details: Gynecologic cancer cell panel viability, ATPlite luminescence, 48 h; series mostly up to 57.5 µM
How it was run: as §2

[18] = system: PA-1; assay: as above; details: Gynecologic cancer cell panel viability, ATPlite luminescence, 48 h; series mostly up to 57.5 µM
How it was run: as §2

[19] = system: Tov-21-G; assay: as above; details: Gynecologic cancer cell panel viability, ATPlite luminescence, 48 h; series mostly up to 57.5 µM
How it was run: as §2

[20] = system: Tov112D; assay: as above; details: Gynecologic cancer cell panel viability, ATPlite luminescence, 48 h; series mostly up to 57.5 µM
How it was run: as §2

Phospholipid hydroperoxide glutathione peroxidase GPX4 (Homo sapiens), sequence (P36969 whole entry, looked up): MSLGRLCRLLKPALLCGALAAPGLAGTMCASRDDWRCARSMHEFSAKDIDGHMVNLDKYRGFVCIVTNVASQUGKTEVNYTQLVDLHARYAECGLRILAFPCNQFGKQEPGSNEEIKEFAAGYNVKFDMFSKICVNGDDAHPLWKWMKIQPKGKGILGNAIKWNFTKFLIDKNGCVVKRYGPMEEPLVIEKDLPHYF
Glutathione peroxidase 1 (Homo sapiens), sequence (P07203 whole entry, looked up): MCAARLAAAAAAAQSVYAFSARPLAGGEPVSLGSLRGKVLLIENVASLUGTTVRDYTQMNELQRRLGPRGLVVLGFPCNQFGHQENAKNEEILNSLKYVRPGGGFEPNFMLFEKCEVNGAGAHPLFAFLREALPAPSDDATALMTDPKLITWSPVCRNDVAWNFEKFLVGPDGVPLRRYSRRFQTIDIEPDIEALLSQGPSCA

N#Cc1ccc([C@H]2CCCC[C@H]2O)cc1C(F)(F)F
inactive: Potency [1] | Potency [2] | Potency [3] | Potency [4] | outcome [5] | Potency [6] | Potency [7] | max response [8] 1.6% | max response [9] -11% | max response [10] -7.91% | max response [11] -5.63% | max response [12] -1.88% | Potency [13] | Potency [14] | Potency [15] | Potency [16] | Potency [17] | Potency [18] | Potency [19] | Potency [20]

C=C1[C@@H](C)[C@H]2[C@H](Cc3ccccc3)NC(=O)[C@]23OC(=O)/C=C/C(=O)CCC[C@@H](C)C/C=C/[C@H]3[C@@H]1O
active: Potency [1] 1.45 µM | Potency [2] 0.459 µM | Potency [8] 1.64 µM | Potency [9] 1.84 µM | Potency [10] 20.6 µM | Potency [11] 5.8 µM | Potency [12] 1.16 µM | Potency [14] 15.8 µM | Potency [15] 14.1 µM | Potency [16] 15.8 µM | Potency [18] 20 µM | Potency [19] 15.8 µM | Potency [20] 15.8 µM
inactive: Potency [3] | Potency [4] | outcome [5] | Potency [6] | Potency [7]

CC(C)(C)[C@]1(O)C[C@@H]2OC(=O)C[C@@]23C(=O)O[C@@H]2OC(=O)[C@@H](O)[C@]213
inactive: Potency [1] | Potency [2] | Potency [3] | Potency [4] | outcome [5] | Potency [6] | Potency [7] | max response [8] 1.12% | max response [9] 1.81% | max response [10] -5.58% | max response [11] -3.84% | max response [12] 3.76% | Potency [13] | Potency [14] | Potency [15] | Potency [16] | Potency [17] | Potency [18] | Potency [19] | Potency [20]

COc1ccc2c3c([nH]c2c1)C(C=C(C)C)N1C(=O)C2CCCN2C(=O)C1C3 (stereo not given)
inactive: Potency [3] | Potency [4] | outcome [5] | Potency [7] | max response [8] -26.7% | max response [9] -10.4% | max response [10] -17.6% | outcome [11] | max response [12] -20.2% | Potency [13] | Potency [14] | Potency [15] | Potency [16] | Potency [17] | Potency [18] | Potency [19] | Potency [20]
